High-throughput results as filed in PubChem BioAssay.
The list is not random: actives were taken first. Their share in the collection is about 21%.
Pf growth 48h: inhibits P. falciparum growth in the first generation, 48 h. P. falciparum luciferase growth in erythrocytes, 48 h. Potency, µM (doses to about 28.7 µM), usual class: inhibitors. actives 5.9% (n = 310,000). AID 504832
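Here the parasites carry a stable luciferase gene and grow inside erythrocytes in Albumax-based RPMI medium with compound for one erythrocytic cycle. Activity is scored as loss of luminescent signal.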
HCV inh: inhibitors of hepatitis C virus infection. Potency, µM (titrated, usually from 41.8 µM), most hits filed as inhibitors. Huh7.5.1 HCVcc-Cre infection, luciferase reporter, 44 h. AID 651820. actives 3.4% (n = 340,000)
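Reporter virus HCVcc-Cre (~0.5 moi) infects cells exposed to compound; seeding density 1,000 cells/well with 4 h settling beforehand. Luminescence, 15 sec read, taken 44 h post-infection following a 15 min RT substrate incubation.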
HCMV antiviral: inhibitors of human cytomegalovirus; HFF cells, HCMV-luciferase reporter, 72 h; stronger effect = lower value; AID 1259415; activity change, negative = inhibition, % at 57.5 µM; actives 4.5% (n = 410,000); in the data active means activity change below about -60%; inconclusive means no clear call, values can overlap the other calls; inactive means above about -39%
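Human foreskin fibroblasts infected with luciferase-reporter HCMV at MOI 1 PFU/cell, compounds at two doses. Luciferase measured 72 h post infection; normalized to buffer-only basal and Salinomycin (10uM) controls.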
Cycloheximide cs: counter-screen for Shiga toxin inhibitors: cycloheximide protein synthesis inhibition; max response, %; actives 12% (n = 300,000); cell reporter, cycloheximide protein synthesis inhibition counterscreen; AID 2314; in the data active means max response mostly above about 13%, no sharp cut-off; inactive means mostly below about 14%; further: read at 38.3 µM for the half of the compounds with a filed dose
Pf growth 96h: inhibits malaria parasite growth, 96 h; P. falciparum luciferase reporter growth, 96 h; Potency, µM (doses to about 28.7 µM), most hits filed as inhibitors; actives 6.9% (n = 320,000)
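P. falciparum expressing integrated firefly luciferase grown in erythrocytes (2% hematocrit, 0.05% parasitemia final) with compounds for 96 hours at 37 C, 5% CO2. Growth inhibition read as loss of luminescence after adding luciferase detection reagent.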
Shiga inhibitor: blocks Shiga toxin action in Vero cells | Vero cells, Shiga toxin protein synthesis inhibition reporter | actives 9.2% (n = 290,000) | inhibition, % at 38.7 µM; in the data active means inhibition mostly above about 28%, no sharp cut-off; inactive means mostly below about 43%
Large screens that a line does not name were inactive. Unless noted, the call rests on the fitted dose curve; in most records, active means well fitted inhibition curve with a large enough effect; inconclusive means small, poorly fitted or top-dose-only effect, or another doubt; inactive means no such curve, though single readings can be large or run the other way.

c1ccc2[nH]c(SCC3CCCCO3)nc2c1 (centres undefined)	Cycloheximide cs 34, Shiga inhibitor 105
COc1ccc(-c2cc(C(F)(F)F)nc(NC3CCCC3)n2)cc1OC	Pf growth 48h 15µM, HCV inh 2.2µM
Cc1cc(C)n2nc(-c3ccc(F)cc3)nc2n1	Cycloheximide cs 24, Pf growth 96h inconclusive
O=C1N[C@@H]2[C@H](CCCCC(=O)Oc3ccc([N+](=O)[O-])cc3)SC[C@H]2N1	none (no result: Pf growth 48h, HCV inh, HCMV antiviral, Pf growth 96h)
Cc1ccc(Nc2c(-c3ccc(C)cc3)nc3c(C)cccn23)cc1	none (no result: Pf growth 48h, HCV inh, Cycloheximide cs, Pf growth 96h, Shiga inhibitor)
COc1ccc(S(=O)(=O)CC(=O)c2cc(C)c(O)c(C)c2)cc1	none
CCOC(=O)Nc1cc(C)ccc1OC	none
CC(C)c1ccc(NC(=O)N2CCN(c3ccc(Cl)c(Cl)c3)CC2)cc1	HCMV antiviral -79 (no result: Pf growth 48h, HCV inh, Cycloheximide cs, Pf growth 96h, Shiga inhibitor)
CCOc1ccc(/C=N/NC(=O)C2CC2)c(OCC)c1	HCV inh 4.5µM
O=C(c1ccc(F)cc1)N1CC(=O)N2[C@H](CO)[C@H](c3ccc(Br)cc3)[C@@H]2C1	none (no result: Pf growth 48h, HCV inh, Cycloheximide cs, Pf growth 96h, Shiga inhibitor)
CC(C)CNC(=O)C1CCN(Cc2ccc(OCc3ccccc3)cc2)CC1	HCV inh inconclusive, Cycloheximide cs 27, Shiga inhibitor 79
C=C(C)CSCc1nc2ccccc2[nH]1	Cycloheximide cs 37 (no result: Pf growth 96h)
Cc1ccc(-n2cc(CNCCc3ncc(C)[nH]3)c(-c3ccc(F)cc3)n2)cc1	Pf growth 48h 1.7µM, HCV inh inconclusive, Cycloheximide cs 14
COc1ccc(-c2nnc(SCC(=O)N3CCOCC3)o2)cc1OC	Pf growth 96h 12µM
CS/C(N)=N/S(=O)(=O)c1ccc(NC(C)=O)cc1	none
Cc1ccccc1-c1nnc(SCC(=O)NC2CCS(=O)(=O)C2)n1C (centres undefined)	none (no result: Pf growth 48h, Cycloheximide cs, Pf growth 96h, Shiga inhibitor)
O=[N+]([O-])c1c(NCCCO)cc(N2CCN(Cc3ccc4c(c3)OCO4)CC2)c2nonc12	Pf growth 48h inconclusive, HCV inh inconclusive, HCMV antiviral -78
COc1ccc(-n2nnnc2C(CCc2ccccc2)N2CCC(n3c(=O)[nH]c4ccccc43)CC2)cc1 (centres undefined)	HCMV antiviral -95 (no result: Pf growth 48h, HCV inh, Cycloheximide cs, Pf growth 96h, Shiga inhibitor)
S=C(c1cn(CCOc2ccccc2)c2ccccc12)N1CCCC1	Pf growth 48h 12µM, HCV inh 11µM, Pf growth 96h inconclusive
CCN1c2ccccc2-c2nc(SCC(=O)NCc3ccc(Cl)cc3)ncc2S1(=O)=O	none (no result: Pf growth 48h, HCV inh, Cycloheximide cs, Pf growth 96h, Shiga inhibitor)
COc1ccc2c(c1)[C@@H](NC(=O)OCc1ccccc1)[C@H](C)[C@@H](c1ccccc1)N2C(=O)Nc1ccc(C(F)(F)F)cc1	none (no result: Pf growth 48h, HCV inh, Cycloheximide cs, Pf growth 96h, Shiga inhibitor)
CC(C)C[C@@H](CN1CCCC1CN1C(=S)NC[C@@H]1Cc1ccc(O)cc1)N1C[C@H](Cc2ccccc2)N(CC2CCCCC2)C1=S (some centres undefined)	HCV inh 22µM, HCMV antiviral -71 (no result: Pf growth 48h, Cycloheximide cs, Pf growth 96h, Shiga inhibitor)
COc1cccc(NC(=O)C(Sc2nnc(Nc3ccccc3C)s2)c2ccccc2)c1 (centres undefined)	Pf growth 48h inconclusive, HCV inh inconclusive, Pf growth 96h 6.6µM
Cc1ccc(C)c(Cn2nnc3c(=O)[nH]c(C(=O)NCc4ccco4)nc32)c1	Pf growth 96h inconclusive (no result: HCV inh)
CS(=O)(=O)N1CCN(C(=O)COc2ccc3ccccc3c2)CC1	Pf growth 48h 2.1µM
CC(C)N(C(=O)CSc1nc(Cc2ccccc2)nc2ccccc12)C(C)C	Pf growth 48h 10µM, HCV inh inconclusive (no result: Shiga inhibitor)
COc1ccc(-c2nc(NC(=O)C3=NN(c4cccc(C)c4)C(=O)CC3)sc2C)cc1	Pf growth 48h inconclusive, Cycloheximide cs 17, Pf growth 96h inconclusive
O=C(NCc1ccco1)Nc1ccccc1Cl	Cycloheximide cs 18, Shiga inhibitor 74 (no result: Pf growth 96h)
O=C(CN(CCO)Cc1ccccc1)N1CCN(S(=O)(=O)c2ccccc2)CC1	none (no result: Pf growth 48h, HCV inh, Cycloheximide cs, Pf growth 96h, Shiga inhibitor)
O=C(CN1C(=O)COc2ccccc21)c1cccc(Cl)c1	Pf growth 96h inconclusive (no result: HCV inh)
CN(CC1CCN(CCc2cccc(C(F)(F)F)c2)CC1)C(=O)c1ccc(F)cc1	Pf growth 96h 13µM
Cc1cc(Nc2ccc(F)c(Cl)c2)n2ncnc2n1	Pf growth 48h inconclusive, Pf growth 96h inconclusive
COc1ccc(Cn2c(CO)cnc2SCc2cccc(C)c2)cc1	none (no result: Pf growth 48h, HCV inh, Cycloheximide cs, Pf growth 96h, Shiga inhibitor)
CCCCn1c(N)c(N(CC(C)C)C(=O)c2oc3ccc(Br)cc3c2C)c(=O)[nH]c1=O	Pf growth 48h inconclusive (no result: Cycloheximide cs, Shiga inhibitor)
Cc1nn(-c2ccccc2)c(OC(=O)C(C)C)c1Sc1ccccc1	none (no result: Pf growth 48h, HCV inh, Cycloheximide cs, Pf growth 96h, Shiga inhibitor)
Cc1cc(-c2ccccc2)cc(-c2ccccc2)[n+]1C	Pf growth 48h 10µM, HCMV antiviral inconclusive, Pf growth 96h 0.93µM
O=C(CN1C(=O)COc2ccccc21)NCCCN1CCCC1	HCMV antiviral active, Pf growth 96h inconclusive
Cc1ccc(NS(=O)(=O)c2cccc(C(=O)N/N=C/c3ccc4c(c3)OCCO4)c2)c(C)c1	HCV inh inconclusive, Cycloheximide cs 14, Pf growth 96h inconclusive
COc1ccccc1OCCCn1cc(C(C)=O)c2ccccc21	Pf growth 48h inconclusive, HCV inh inconclusive
COc1cccc(NC(=O)CSc2nc(=O)[nH]c3c2CCCC3)c1	none (no result: Pf growth 48h, HCV inh, Cycloheximide cs, Pf growth 96h, Shiga inhibitor)
Cc1ccccc1Nc1c(-c2ccccn2)nc2c(C)cccn12	Pf growth 48h inconclusive, Pf growth 96h inconclusive
Cc1ccc2c(c1)nnn2C1CCN(C(=O)C23CC4CC(CC(C4)C2)C3)CC1	Pf growth 48h inconclusive, Pf growth 96h 13µM
Cc1cccc(Cc2nc3ccccc3[nH]2)c1	none (no result: Pf growth 48h, Cycloheximide cs, Pf growth 96h, Shiga inhibitor)
Cc1ccc(OCCn2cc(C(=S)N3CCCC3)c3ccccc32)cc1C	Pf growth 48h inconclusive, HCV inh inconclusive, HCMV antiviral -98, Pf growth 96h inconclusive
CCOc1ccc(N2CC(C(=O)Nc3cccc(C(=O)NC4CC4)c3)CC2=O)cc1 (centres undefined)	Pf growth 48h inconclusive (no result: Cycloheximide cs, Shiga inhibitor)
Cc1ccc2c(c1)N(CC(=O)NCCCN1CCN(C)CC1)C(=O)CO2	HCMV antiviral -69
O=C(CN1CCN(Cc2ccccc2Cl)C1=O)NCc1ccco1	Pf growth 96h 3.3µM
CCc1ccc(C(=O)/C=C/c2ccc([N+](=O)[O-])o2)cc1	Cycloheximide cs 13 (no result: Pf growth 48h)
CS(=O)(=O)N1CCN(C(=O)COc2ccccc2)CC1	none
Cc1c(C(=O)N/N=C/c2cccnc2)sc(=S)n1C	HCMV antiviral inconclusive
